{"source": "ChEMBL document CHEMBL3433997", "about": "“St. Jude Leishmania screening dataset” (2016)", "format_in_all_cases": "functional", "key": {"[1]": {"target": "Solute carrier family 2, facilitated glucose transporter member 1 (Homo sapiens) (UniProt P11166)", "sequence (P11166 whole entry)": "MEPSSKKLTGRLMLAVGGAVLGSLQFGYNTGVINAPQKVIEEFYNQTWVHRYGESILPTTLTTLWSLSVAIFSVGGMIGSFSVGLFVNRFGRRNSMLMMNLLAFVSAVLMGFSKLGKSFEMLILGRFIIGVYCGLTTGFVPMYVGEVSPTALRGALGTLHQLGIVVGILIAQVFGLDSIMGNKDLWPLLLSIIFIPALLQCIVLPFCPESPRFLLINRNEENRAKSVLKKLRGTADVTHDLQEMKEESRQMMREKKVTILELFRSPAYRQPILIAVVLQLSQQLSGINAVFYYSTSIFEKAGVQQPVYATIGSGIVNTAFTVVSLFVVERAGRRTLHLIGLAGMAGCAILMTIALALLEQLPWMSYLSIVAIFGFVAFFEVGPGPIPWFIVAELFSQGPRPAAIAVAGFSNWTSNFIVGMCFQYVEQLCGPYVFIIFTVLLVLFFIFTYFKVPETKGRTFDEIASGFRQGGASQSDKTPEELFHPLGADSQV", "assay": "ST_JUDE_LEISH: Cytotoxicity at 2uM final concentration against transgenic Leishmania Mexicana promastigotes LmGLUT1 that are glucose transport deficient and complemented with the human glucose transporter GLUT1. Activity is measured by DNA content using SYBR green in vitro"}, "[2]": {"target": "Hexose transporter 1 (Plasmodium falciparum) (UniProt O97467)", "assay": "ST_JUDE_LEISH: Cytotoxicity at 2uM final concentration against transgenic Leishmania Mexicana promastigotes LmPfHT that are glucose transport deficient and complemented with the Plasmodium falciparum hexose transporter. Activity is measured by DNA content using SYBR green in vitro"}, "[3]": {"target": "Glucose transporter (Leishmania mexicana) (UniProt O61059)", "assay": "ST_JUDE_LEISH: Cytotoxicity at 2uM final concentration against transgenic Leishmania Mexicana promastigotes LmGT2 that are glucose transport deficient and complemented with the L. Mexicana glucose transporter 2. Activity is measured by DNA content using SYBR green in vitro"}}, "data": [{"molecule": "Cc1cccc2nc(-c3ccc(-c4ccc(CNCCc5ccncc5)cc4)cc3)[nH]c12", "values": [{"measurement": "inhibition", "setting": "[1]", "result": 13.2, "unit": "%"}, {"measurement": "inhibition", "setting": "[2]", "result": 21.1, "unit": "%"}, {"measurement": "inhibition", "setting": "[3]", "result": 10.1, "unit": "%"}]}, {"molecule": "COc1ccc(CCNC(=O)c2ccccc2O)cc1-c1ccc(C(C)(C)C)cc1", "values": [{"measurement": "inhibition", "setting": "[1]", "result": 4.03, "unit": "%"}, {"measurement": "inhibition", "setting": "[2]", "result": 2.33, "unit": "%"}, {"measurement": "inhibition", "setting": "[3]", "result": 3.39, "unit": "%"}]}, {"molecule": "COc1ccc(-c2ccnc(-c3cccc(-c4ccccn4)n3)c2)cc1", "values": [{"measurement": "inhibition", "setting": "[1]", "result": 7.03, "unit": "%"}, {"measurement": "inhibition", "setting": "[2]", "result": 24.9, "unit": "%"}, {"measurement": "inhibition", "setting": "[3]", "result": 2.98, "unit": "%"}]}, {"molecule": "O=C(CCc1c[nH]cn1)Nc1ccc(-c2ccc(-c3nc4ccccc4[nH]3)cc2)cc1", "values": [{"measurement": "inhibition", "setting": "[1]", "result": 19.3, "unit": "%"}, {"measurement": "inhibition", "setting": "[2]", "result": 16.7, "unit": "%"}, {"measurement": "inhibition", "setting": "[3]", "result": 15.2, "unit": "%"}]}, {"molecule": "O=[N+]([O-])c1cccc(-c2ccc(C=NNc3cc(N4CCCC4)nc(N4CCCC4)n3)o2)c1", "values": [{"measurement": "inhibition", "setting": "[1]", "result": 3.39, "unit": "%"}, {"measurement": "inhibition", "setting": "[2]", "result": 3.17, "unit": "%"}, {"measurement": "inhibition", "setting": "[3]", "result": 3.82, "unit": "%"}]}, {"molecule": "Cc1cc(N2CCCC2)nc(Nc2ccc(NC(=O)c3ccccc3)cc2)n1", "values": [{"measurement": "inhibition", "setting": "[1]", "result": 1.14, "unit": "%"}, {"measurement": "inhibition", "setting": "[2]", "result": 6.69, "unit": "%"}, {"measurement": "inhibition", "setting": "[3]", "result": 3.09, "unit": "%"}]}, {"molecule": "O=C(Cc1ccccc1)NC(CCN1CCC(NC(=O)c2ccc(Cl)cc2)CC1)c1ccc(Cl)c(Cl)c1", "note": "(stereo unspecified)", "values": [{"measurement": "inhibition", "setting": "[1]", "result": 2.22, "unit": "%"}, {"measurement": "inhibition", "setting": "[2]", "result": 0.27, "unit": "%"}, {"measurement": "inhibition", "setting": "[3]", "result": 1.02, "unit": "%"}]}, {"molecule": "COc1ccc(Cn2c(Nc3cccc(C(F)(F)F)c3)nc3cc(C(=O)NCCCN(C)C)ccc32)cc1Cl", "values": [{"measurement": "inhibition", "setting": "[1]", "result": 0.66, "unit": "%"}, {"measurement": "inhibition", "setting": "[2]", "result": 0.55, "unit": "%"}, {"measurement": "inhibition", "setting": "[3]", "result": -1.19, "unit": "%"}]}, {"molecule": "O=C(/C=C/c1ccc(Cl)c(Cl)c1)NCCCCCN1CCN(C(=O)Nc2ccc(OC(F)F)cc2)CC1", "values": [{"measurement": "inhibition", "setting": "[1]", "result": 2.15, "unit": "%"}, {"measurement": "inhibition", "setting": "[2]", "result": 1.76, "unit": "%"}, {"measurement": "inhibition", "setting": "[3]", "result": -2.1, "unit": "%"}]}, {"molecule": "Cn1ncc2c3c(CCN4CCC(NCc5cc6c(cn5)OCC6)CC4)c(Cl)cnc3ccc21", "values": [{"measurement": "inhibition", "setting": "[1]", "result": 0.52, "unit": "%"}, {"measurement": "inhibition", "setting": "[2]", "result": 0.99, "unit": "%"}, {"measurement": "inhibition", "setting": "[3]", "result": 0.05, "unit": "%"}]}, {"molecule": "Cc1c(CNCCCNc2nc3ccccc3[nH]2)sc(C(F)F)c1Br", "values": [{"measurement": "inhibition", "setting": "[1]", "result": 3.07, "unit": "%"}, {"measurement": "inhibition", "setting": "[2]", "result": 0.8, "unit": "%"}, {"measurement": "inhibition", "setting": "[3]", "result": 1.17, "unit": "%"}]}, {"molecule": "O=C1OC(c2ccccc2)(c2ccccn2)CN1C1CCN(Cc2cccn2-c2ccc(Cl)cc2)CC1", "note": "(stereo unspecified)", "values": [{"measurement": "inhibition", "setting": "[1]", "result": 2.2, "unit": "%"}, {"measurement": "inhibition", "setting": "[2]", "result": 1.43, "unit": "%"}, {"measurement": "inhibition", "setting": "[3]", "result": -0.08, "unit": "%"}]}]}
